Source: PubChem BioAssay (Tox21)
Several values for one entry are separate records, joined by “and”; a condition that tells them apart may be missing. Equal entries are not always repeated. Unmarked numbers belong to inactive results. Results filed as inconclusive are left out. A call without a number means that no potency is given here. Activity calls are given as the source filed them. Calls follow the shape of the dose curve; as a rule, active = well fitted curve in the direction sought with a large enough effect in the repeat runs; inconclusive = weak or mixed curves; inactive = no such curve, though single readings can be large; an effect the other way counts as inactive or inconclusive.

Key:
[1] = Caspase-3/7 induction in HepG2 cells by small molecules, qHTS assay (AID 1346978); also: nearly all actives have a fitted effect of over 15% in size; also: potency is read from the fitted curve at half-maximal effect
Procedure, shortened: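 Wild-type HepG2 cells, 2,000/well, settled 5 hr at 37 C and 5% CO2, then compound-treated for 17 hr; caspase-3/7 activity read by luminescent Caspase-Glo 3/7 after 30 min at room temperature.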

[2] = Caspase-3/7 induction in CHO-K1 cells by small molecules, qHTS cell viability counter screen (AID 1346979); also: nearly all actives have a fitted effect of over 35% in size; also: potency is read from the fitted curve at half-maximal effect
Procedure, shortened: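 Viability readout by fluorescence (CellTiter-Fluor) on wild-type CHO-K1 cells exposed for 16hr at 37C and 5% CO2 to compounds delivered in DMSO; reagent incubated 1hr before reading.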

[3] = Caspase-3/7 induction in CHO-K1 cells by small molecules, qHTS assay (AID 1346980); also: nearly all actives have a fitted effect of over 15% in size
Procedure, shortened: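 Wild-type CHO-K1 cells exposed to compounds for 17hr at 37 C, 5% CO2. Caspase-3/7 activity then measured by Caspase-Glo 3/7 luminescence after 30min at room temperature.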

[4] = Caspase-3/7 induction in HepG2 cells by small molecules, qHTS cell viability counter screen (AID 1346981); also: nearly all actives have a fitted effect of over 30% in size; also: potency is read from the fitted curve at half-maximal effect; as to activity change, negative = cytotoxicity: series mostly up to about 92 µM
Procedure, shortened: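 In this quantitative HTS counter screen, compounds delivered in DMSO were left on unmodified HepG2 cells for 16 hr at 37 C. Viability was then determined fluorometrically with CellTiter-Fluor, in parallel with caspase-3/7 induction in the same wells.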

[5] = molecular target: Nuclear receptor subfamily 1 group I member 2 (Homo sapiens) (UniProt O75469); assay: Human pregnane X receptor (PXR) small molecule agonists, qHTS assay (AID 1346982); also: nearly all actives have a fitted effect of over 35% in size
Nuclear receptor subfamily 1 group I member 2 (Homo sapiens), sequence (O75469 whole entry, looked up): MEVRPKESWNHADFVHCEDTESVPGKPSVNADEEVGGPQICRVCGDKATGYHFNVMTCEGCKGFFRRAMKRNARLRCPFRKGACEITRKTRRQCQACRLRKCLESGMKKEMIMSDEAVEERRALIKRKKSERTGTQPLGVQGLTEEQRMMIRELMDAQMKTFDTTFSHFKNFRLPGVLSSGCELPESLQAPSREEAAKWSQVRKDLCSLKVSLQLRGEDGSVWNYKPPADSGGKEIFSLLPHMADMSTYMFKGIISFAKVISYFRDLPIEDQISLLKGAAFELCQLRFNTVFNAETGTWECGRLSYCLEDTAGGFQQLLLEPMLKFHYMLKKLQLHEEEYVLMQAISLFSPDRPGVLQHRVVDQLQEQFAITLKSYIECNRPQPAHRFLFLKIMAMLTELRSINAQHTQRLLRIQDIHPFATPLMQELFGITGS
Procedure, shortened: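 Reporter HepG2 cells expressing PXR-Luc are cultured in charcoal-stripped FBS (5%), treated with compounds for 24 hr at 37 C, and assayed by ONE-Glo luminescence after 30 min at room temperature.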

[6] = molecular target: Nuclear receptor subfamily 1 group I member 2 (Rattus norvegicus) (UniProt Q9R1A7); assay: Rat pregnane X receptor (rPXR) activation by small molecules, qHTS assay (AID 1346983); conditions: rPXR luciferase reporter cells, One-Glo luminescence, 24 h; active compounds read high; also: nearly all actives have a fitted effect of over 20% in size
Nuclear receptor subfamily 1 group I member 2 (Rattus norvegicus), sequence (Q9R1A7 whole entry, looked up): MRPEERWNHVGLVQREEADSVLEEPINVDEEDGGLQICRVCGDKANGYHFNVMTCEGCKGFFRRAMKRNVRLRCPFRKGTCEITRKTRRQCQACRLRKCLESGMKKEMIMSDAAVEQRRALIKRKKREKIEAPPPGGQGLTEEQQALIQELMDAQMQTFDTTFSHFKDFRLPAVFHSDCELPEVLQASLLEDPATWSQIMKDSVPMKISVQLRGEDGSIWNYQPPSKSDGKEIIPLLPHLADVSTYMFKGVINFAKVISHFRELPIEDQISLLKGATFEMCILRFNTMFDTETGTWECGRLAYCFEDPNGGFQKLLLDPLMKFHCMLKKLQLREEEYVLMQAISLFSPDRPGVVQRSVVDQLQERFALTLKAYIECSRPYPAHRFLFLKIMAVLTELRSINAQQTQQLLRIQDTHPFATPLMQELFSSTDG
Procedure, shortened: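 Cell-based rPXR activation assay: rPXR cells, 2,000 per well, rested 5hr at 37 C, then exposed to compounds in DMSO for 24 hr at 37 C. Luciferase activity read by One-Glo luminescence after 30 min at room temperature.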

[7] = molecular target: Nuclear receptor subfamily 1 group I member 2 (Homo sapiens) (UniProt O75469); assay: CYP3A4 induction through human pregnane X receptor (PXR) by small molecules, qHTS assay (AID 1346984); also: nearly all actives have a fitted effect of over 40% in size; also: potency is read from the fitted curve at half-maximal effect
Procedure, shortened: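 Induction measured in HepG2-based DPX-2 cells co-expressing human PXR and a CYP3A4 promoter-driven luciferase. After a 24-hour compound exposure, cells received CYP3A4 luciferin substrate at 3uM final for 3 hours, and light output was then recorded.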

[8] = molecular target: Nuclear receptor subfamily 1 group I member 2 (Homo sapiens) (UniProt O75469); assay: Human pregnane X receptor (PXR) activation by small molecules, qHTS assay (AID 1346985); also: nearly all actives have a fitted effect of over 40% in size; also: potency is read from the fitted curve at half-maximal effect
Procedure, shortened: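 DPX-2 cells (HepG2 co-transfected with a PXR response element and a CYP3A4-promoter luciferase construct) were seeded at 2,000 per well, rested 5 hr at 37C, then exposed to DMSO-dissolved compounds for 24 hr. Activation was read as luciferase luminescence.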

[9] = molecular target: Cytochrome P450 2D6 (Homo sapiens) (UniProt P10635); assay: Cytochrome P450 Family 2 Subfamily D Member 6 (CYP2D6) small molecule antagonists: luciferase reporter qHTS assay (AID 1671196); also: nearly all actives have a fitted effect of over 50% in size; also: potency is read from the fitted curve at half-maximal effect; as to activity change, negative = inhibition: series mostly up to about 120 µM
Cytochrome P450 2D6 (Homo sapiens), sequence (P10635 whole entry, looked up): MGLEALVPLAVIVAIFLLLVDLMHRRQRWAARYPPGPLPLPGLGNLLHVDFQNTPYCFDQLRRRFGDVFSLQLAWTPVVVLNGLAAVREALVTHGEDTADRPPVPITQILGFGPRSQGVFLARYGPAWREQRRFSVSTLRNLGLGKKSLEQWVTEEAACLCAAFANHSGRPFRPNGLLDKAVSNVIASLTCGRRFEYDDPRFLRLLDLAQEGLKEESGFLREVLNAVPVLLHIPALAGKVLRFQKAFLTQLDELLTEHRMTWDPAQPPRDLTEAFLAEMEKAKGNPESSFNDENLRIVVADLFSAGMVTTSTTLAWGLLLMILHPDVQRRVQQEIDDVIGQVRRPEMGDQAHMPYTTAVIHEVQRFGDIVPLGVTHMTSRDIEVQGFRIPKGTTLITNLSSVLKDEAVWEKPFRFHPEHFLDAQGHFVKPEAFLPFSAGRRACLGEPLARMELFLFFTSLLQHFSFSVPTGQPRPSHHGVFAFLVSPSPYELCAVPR
Procedure, shortened: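 Test chemicals meet CYP2D6 plus proluciferin substrate (10 min, RT); NADPH regenerating solution then drives turnover for 1 h. Detection reagent halts the reaction; luminescence measured after 20 min.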

[10] = molecular target: Cytochrome P450 2C19 (Homo sapiens) (UniProt P33261); assay: Cytochrome P450 Family 2 Subfamily C Member 19 (CYP2C19) small molecule antagonists: luciferase reporter qHTS assay (AID 1671197); also: nearly all actives have a fitted effect of over 65% in size; also: potency is read from the fitted curve at half-maximal effect; as to activity change, negative = inhibition: series mostly up to about 120 µM
Cytochrome P450 2C19 (Homo sapiens), sequence (P33261 whole entry, looked up): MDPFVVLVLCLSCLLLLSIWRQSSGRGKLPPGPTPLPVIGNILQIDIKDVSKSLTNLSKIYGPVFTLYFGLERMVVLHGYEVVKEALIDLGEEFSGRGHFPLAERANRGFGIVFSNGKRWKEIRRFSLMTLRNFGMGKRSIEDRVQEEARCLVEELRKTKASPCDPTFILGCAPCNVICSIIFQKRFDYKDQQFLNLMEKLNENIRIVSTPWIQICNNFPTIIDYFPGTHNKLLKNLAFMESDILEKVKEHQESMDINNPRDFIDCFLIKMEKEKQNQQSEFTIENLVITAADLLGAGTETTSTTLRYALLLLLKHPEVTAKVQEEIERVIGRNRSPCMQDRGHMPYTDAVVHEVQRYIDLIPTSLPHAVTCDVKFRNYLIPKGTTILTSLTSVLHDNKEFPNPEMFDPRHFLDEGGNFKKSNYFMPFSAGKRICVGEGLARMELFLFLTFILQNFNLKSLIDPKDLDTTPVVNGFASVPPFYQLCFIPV
Procedure, shortened: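 Enzyme-substrate mix with proluciferin substrate (P450-Glo CYP2C19 system) preincubated with compounds 10 min at room temperature; NADPH regeneration solution added, 37C for 1 h; detection reagent stops reaction, luminescence read after 20 min. Ketoconazole positive control.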

[11] = molecular target: Cytochrome P450 2C9 (Homo sapiens) (UniProt P11712); assay: Cytochrome P450 Family 2 Subfamily C Member 9 (CYP2C9) small molecule antagonists: luciferase reporter qHTS assay (AID 1671198); also: series mostly up to about 120 µM; nearly all actives have a fitted effect of over 50% in size
Cytochrome P450 2C9 (Homo sapiens), sequence (P11712 whole entry, looked up): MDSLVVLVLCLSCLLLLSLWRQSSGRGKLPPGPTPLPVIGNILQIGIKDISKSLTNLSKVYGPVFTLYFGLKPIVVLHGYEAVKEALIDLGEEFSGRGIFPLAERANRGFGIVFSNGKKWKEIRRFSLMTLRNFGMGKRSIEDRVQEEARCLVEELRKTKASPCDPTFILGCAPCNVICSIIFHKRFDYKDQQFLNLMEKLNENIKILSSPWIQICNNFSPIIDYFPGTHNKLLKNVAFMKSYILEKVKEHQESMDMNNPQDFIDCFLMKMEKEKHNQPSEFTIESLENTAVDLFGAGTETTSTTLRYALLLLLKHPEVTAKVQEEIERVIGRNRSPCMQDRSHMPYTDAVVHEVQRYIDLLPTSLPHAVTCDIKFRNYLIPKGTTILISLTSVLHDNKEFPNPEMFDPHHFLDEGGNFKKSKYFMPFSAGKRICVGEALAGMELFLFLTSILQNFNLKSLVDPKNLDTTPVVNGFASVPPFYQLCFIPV
Procedure, shortened: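 P450-Glo proluciferin substrate with CYP2C9 enzyme; 10 min RT preincubation, then NADPH regeneration 1 h at 37C; luciferin detection reagent 20 min RT, luminescence in relative luminescence units.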

[12] = molecular target: Cytochrome P450 1A2 (Homo sapiens) (UniProt P05177); assay: Cytochrome P450 Family 1 Subfamily A Member 2 (CYP1A2) small molecule antagonists: luciferase reporter qHTS assay (AID 1671199); also: nearly all actives have a fitted effect of over 50% in size; also: potency is read from the fitted curve at half-maximal effect; as to activity change, negative = inhibition: series mostly up to about 120 µM
Cytochrome P450 1A2 (Homo sapiens), sequence (P05177 whole entry, looked up): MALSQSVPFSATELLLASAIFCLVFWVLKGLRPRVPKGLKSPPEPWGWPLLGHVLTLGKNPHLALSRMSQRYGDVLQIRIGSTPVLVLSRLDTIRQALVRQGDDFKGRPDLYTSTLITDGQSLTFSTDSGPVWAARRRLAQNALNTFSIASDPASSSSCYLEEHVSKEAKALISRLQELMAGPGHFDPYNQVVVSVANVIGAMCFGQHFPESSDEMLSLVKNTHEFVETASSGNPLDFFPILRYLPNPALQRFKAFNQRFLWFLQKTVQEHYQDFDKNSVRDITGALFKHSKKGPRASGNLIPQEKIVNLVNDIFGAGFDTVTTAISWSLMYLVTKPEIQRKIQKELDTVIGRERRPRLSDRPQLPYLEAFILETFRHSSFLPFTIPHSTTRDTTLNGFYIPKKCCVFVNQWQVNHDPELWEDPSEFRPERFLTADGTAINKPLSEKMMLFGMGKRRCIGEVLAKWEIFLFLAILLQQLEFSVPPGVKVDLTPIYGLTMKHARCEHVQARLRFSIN
Procedure, shortened: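 Steps: enzyme-substrate mix dispensed; test compounds and furafylline control pinned in; 10 min room temperature; NADPH regeneration solution added, 1 h; reaction stopped with luciferin detection reagent; luminescence read after 20 min.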

[13] = molecular target: Voltage-gated inwardly rectifying potassium channel KCNH2 (Homo sapiens) (UniProt Q12809); assay: Human Ether-a-go-go-Related Gene (hERG) channel small molecule antagonists: fluorescence cell-based qHTS assay (AID 1671200);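 also: hERG-expressing U2OS cells given a thallium stimulus after FluxOR II dye loading; series mostly up to about 77 µM; nearly all actives have a fitted effect of over 50% in size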
Voltage-gated inwardly rectifying potassium channel KCNH2 (Homo sapiens), sequence (Q12809 whole entry, looked up): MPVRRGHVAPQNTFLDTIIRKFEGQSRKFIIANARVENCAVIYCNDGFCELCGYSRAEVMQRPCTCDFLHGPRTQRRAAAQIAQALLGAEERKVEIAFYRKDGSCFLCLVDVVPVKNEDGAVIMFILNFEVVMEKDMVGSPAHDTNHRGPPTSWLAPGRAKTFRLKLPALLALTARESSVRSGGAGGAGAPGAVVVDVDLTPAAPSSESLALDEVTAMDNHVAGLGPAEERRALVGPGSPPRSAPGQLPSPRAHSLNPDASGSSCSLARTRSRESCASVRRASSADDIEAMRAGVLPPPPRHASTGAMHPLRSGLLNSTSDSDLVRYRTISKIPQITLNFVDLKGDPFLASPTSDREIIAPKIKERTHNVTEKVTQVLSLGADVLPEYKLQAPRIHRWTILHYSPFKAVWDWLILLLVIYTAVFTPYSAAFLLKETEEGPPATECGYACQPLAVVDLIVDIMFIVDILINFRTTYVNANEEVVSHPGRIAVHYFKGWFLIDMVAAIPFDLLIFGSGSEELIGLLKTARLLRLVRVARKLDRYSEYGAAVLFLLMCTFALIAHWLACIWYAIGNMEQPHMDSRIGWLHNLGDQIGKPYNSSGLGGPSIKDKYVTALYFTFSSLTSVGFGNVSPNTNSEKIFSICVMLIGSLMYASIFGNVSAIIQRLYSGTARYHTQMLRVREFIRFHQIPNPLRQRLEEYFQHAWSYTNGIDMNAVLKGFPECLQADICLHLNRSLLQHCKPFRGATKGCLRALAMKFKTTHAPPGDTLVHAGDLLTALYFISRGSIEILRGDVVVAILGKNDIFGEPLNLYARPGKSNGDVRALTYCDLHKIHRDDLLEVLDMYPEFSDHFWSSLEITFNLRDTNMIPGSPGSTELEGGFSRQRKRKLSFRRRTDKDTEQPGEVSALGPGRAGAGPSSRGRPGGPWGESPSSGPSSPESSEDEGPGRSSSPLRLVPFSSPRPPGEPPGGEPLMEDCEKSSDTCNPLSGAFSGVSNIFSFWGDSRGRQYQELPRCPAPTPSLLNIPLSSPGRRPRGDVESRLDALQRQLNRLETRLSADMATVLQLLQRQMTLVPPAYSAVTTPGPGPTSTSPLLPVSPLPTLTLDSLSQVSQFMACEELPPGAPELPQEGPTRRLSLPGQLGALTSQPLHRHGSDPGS
Procedure, shortened: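 Thallium served as the potassium surrogate; its influx into dye-loaded U2OS cells carrying the channel was measured by fluorescence over 2 min.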

[14] = molecular target: Cytochrome P450 3A4 (Homo sapiens) (UniProt P08684); assay: Cytochrome P450 Family 3 Subfamily A Member 4 (CYP3A4) small molecule antagonists: luciferase reporter qHTS assay (AID 1671201)
Cytochrome P450 3A4 (Homo sapiens), sequence (P08684 whole entry, looked up): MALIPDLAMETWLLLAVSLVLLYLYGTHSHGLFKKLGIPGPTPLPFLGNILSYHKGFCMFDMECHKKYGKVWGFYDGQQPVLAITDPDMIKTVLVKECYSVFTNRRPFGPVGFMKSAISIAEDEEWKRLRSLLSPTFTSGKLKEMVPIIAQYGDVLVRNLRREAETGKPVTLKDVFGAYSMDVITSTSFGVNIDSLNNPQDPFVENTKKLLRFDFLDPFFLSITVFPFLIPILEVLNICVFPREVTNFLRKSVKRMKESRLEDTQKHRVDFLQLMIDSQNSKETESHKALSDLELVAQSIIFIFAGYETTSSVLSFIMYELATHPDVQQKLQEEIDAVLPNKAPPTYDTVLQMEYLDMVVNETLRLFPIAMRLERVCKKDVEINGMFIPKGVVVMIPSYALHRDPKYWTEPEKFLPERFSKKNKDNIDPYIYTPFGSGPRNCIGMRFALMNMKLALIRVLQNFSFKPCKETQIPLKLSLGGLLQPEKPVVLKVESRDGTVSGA
Procedure, shortened: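 Relative luminescence units after 20 min with luciferin detection reagent served as read-out. Beforehand, CYP3A4 turned over a proluciferin substrate for 1 h at room temperature with NADPH regeneration, following 10 min compound preincubation.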

CCOc1ccc(C(=O)OCCN(CC)CC)cc1
Potency [1]: inactive
Potency [2]: inactive
outcome [3]: inactive
Potency [4]: inactive
Potency [5]: inactive
max activation [6]: -2.52%
Potency [7]: inactive
Potency [8]: inactive
Potency [9]: 1.55 µM (active)
Potency [10]: inactive
Potency [11]: inactive
Potency [12]: 27.5 µM (active)
Potency [13]: inactive
Potency [14]: inactive

N[C@H]1CN(c2c(F)cc3c(=O)c(C(=O)O)cn(C4C[C@H]4F)c3c2Cl)CC12CC2 (stereo partly drawn)
Potency [1]: inactive
Potency [2]: inactive
outcome [3]: inactive
Potency [4]: inactive
Potency [5]: inactive
Potency [9]: inactive
Potency [10]: inactive
Potency [11]: inactive
Potency [12]: inactive
Potency [13]: inactive

CN1CC(=O)NC1=N
Potency [1]: inactive
Potency [2]: inactive
outcome [3]: inactive
Potency [4]: inactive
Potency [5]: inactive
max activation [6]: -5.88%
Potency [7]: inactive
Potency [8]: inactive
Potency [9]: inactive
Potency [10]: inactive
Potency [11]: inactive
Potency [12]: inactive
Potency [13]: inactive
Potency [14]: inactive

CC(=O)OCC(CCn1cnc2cnc(N)nc21)COC(C)=O
Potency [1]: inactive
Potency [2]: inactive
outcome [3]: inactive
Potency [4]: inactive
Potency [5]: inactive
max activation [6]: -0.776%
Potency [7]: inactive
Potency [8]: inactive
Potency [10]: inactive
Potency [11]: inactive
Potency [13]: inactive
Potency [14]: inactive

CC1(C)CO[C@@H](CC(=O)O)CN1
Potency [1]: inactive
Potency [2]: inactive
outcome [3]: inactive
Potency [4]: inactive
Potency [5]: inactive
max activation [6]: -0.675%
Potency [7]: inactive
Potency [8]: inactive
Potency [9]: inactive
Potency [10]: inactive
Potency [11]: inactive
Potency [12]: inactive
Potency [13]: inactive
Potency [14]: inactive

N[C@H](C(=O)O)c1ccc(O)cc1
caspase activation [1]: -0.122% [at 19 µM]
Potency [2]: inactive
caspase-3/7 activation [3]: -0.938% [at 19 µM]
activity change, negative = cytotoxicity [4]: 0.561% [at 19 µM]
activation [5]: -2.7% [at 19 µM]
max activation [6]: -1.63%
Potency [7]: inactive
Potency [8]: inactive
activity change, negative = inhibition [9]: -10.2% [at 23.6 µM]
Potency [10]: inactive
activity change, negative = inhibition [11]: -0.95% [at 23.6 µM]
Potency [12]: inactive
activity change, negative = inhibition [13]: 1.26% [at 15.8 µM]
activity change, negative = inhibition [14]: -17% [at 23.6 µM]

Nc1nc2c(ncn2COC(CO)CO)c(=O)[nH]1
Potency [1]: inactive
Potency [2]: inactive
outcome [3]: inactive
Potency [4]: inactive
Potency [5]: inactive
max activation [6]: 0.872%
Potency [7]: inactive
Potency [8]: inactive
Potency [9]: inactive
Potency [10]: inactive
Potency [11]: inactive
Potency [12]: inactive
Potency [13]: inactive
Potency [14]: inactive

O=C(CCCN1CCC(O)(c2cccc(C(F)(F)F)c2)CC1)c1ccc(F)cc1
Potency [1]: inactive
Potency [2]: inactive
outcome [3]: inactive
Potency [4]: inactive
Potency [5]: inactive
max activation [6]: 1.11%
Potency [7]: 4.47 µM (active)
Potency [8]: 12.6 µM (active)
Potency [10]: inactive
Potency [11]: inactive
Potency [12]: inactive
Potency [14]: inactive

CCCCC(CC)COC(=O)c1ccccc1O (stereo not drawn)
Potency [1]: inactive
Potency [2]: inactive
outcome [3]: inactive
Potency [4]: inactive
Potency [5]: inactive
max activation [6]: -4.33%
Potency [7]: inactive
Potency [8]: inactive
Potency [10]: inactive
Potency [11]: inactive
Potency [12]: inactive
Potency [13]: inactive
Potency [14]: inactive

COc1c(N2C[C@@H]3CCCN[C@@H]3C2)c(F)cc2c(=O)c(C(=O)O)cn(C3CC3)c12
Potency [1]: inactive
Potency [2]: inactive
outcome [3]: inactive
Potency [4]: inactive
Potency [5]: inactive
max activation [6]: -3.75%
Potency [7]: inactive
Potency [8]: inactive
Potency [9]: inactive
Potency [10]: inactive
Potency [11]: inactive
Potency [12]: inactive
Potency [13]: inactive
Potency [14]: inactive

Cc1c(NC(C)C)c(=O)n(-c2ccccc2)n1C
Potency [1]: inactive
Potency [2]: inactive
outcome [3]: inactive
Potency [4]: inactive
Potency [5]: inactive
max activation [6]: -1.85%
Potency [7]: inactive
Potency [8]: inactive
Potency [9]: inactive
Potency [10]: inactive
Potency [11]: inactive
Potency [12]: 28.8 µM (active)
Potency [13]: inactive
Potency [14]: inactive

c1ccc(CC2=NCCN2)cc1
Potency [1]: inactive
Potency [2]: inactive
outcome [3]: inactive
Potency [4]: inactive
Potency [5]: inactive
max activation [6]: -1.57%
Potency [7]: inactive
Potency [8]: inactive
Potency [11]: inactive
Potency [12]: inactive
Potency [13]: inactive
Potency [14]: inactive

C=C[Si](OC(=C)C)(OC(=C)C)OC(=C)C
Potency [1]: inactive
Potency [2]: inactive
outcome [3]: inactive
Potency [4]: inactive
Potency [5]: inactive
Potency [9]: inactive
Potency [10]: 39.9 µM (active)
Potency [11]: inactive
Potency [12]: inactive
Potency [13]: inactive

N=C(N)c1ccc2cc(OC(=O)c3ccc(N=C(N)N)cc3)ccc2c1
Potency [1]: inactive
Potency [2]: inactive
outcome [3]: inactive
Potency [4]: inactive
Potency [5]: inactive
max activation [6]: -2.79%
Potency [7]: inactive
Potency [8]: inactive
Potency [9]: inactive
Potency [10]: inactive
Potency [11]: inactive
Potency [12]: inactive
Potency [13]: inactive
Potency [14]: inactive

CN(C)CCCN1c2ccccc2CCc2ccc(Cl)cc21
Potency [1]: 61.1 µM (active)
Potency [2]: 68.6 µM (active) and 29.8 µM (active)
outcome [3]: inactive
Potency [4]: 61.1 µM (active) and 29.8 µM (active)

COC(=O)[C@@H](N)Cc1ccc(O)c(O)c1
Potency [1]: inactive
Potency [2]: inactive
outcome [3]: inactive
Potency [4]: inactive
Potency [5]: inactive
max activation [6]: -6.8%
Potency [7]: inactive
Potency [8]: inactive
Potency [9]: inactive
Potency [10]: inactive
Potency [11]: inactive
Potency [13]: inactive
Potency [14]: inactive

NC(=O)c1cn(Cc2c(F)cccc2F)nn1
Potency [1]: inactive
Potency [2]: inactive
outcome [3]: inactive
Potency [4]: inactive
Potency [5]: inactive
max activation [6]: -1.62%
Potency [7]: inactive
Potency [8]: inactive
Potency [9]: inactive
Potency [10]: inactive
Potency [11]: inactive
Potency [12]: inactive
Potency [14]: inactive

Cc1cc(O)cc2c1O[C@](C)(CCC[C@H](C)CCC[C@H](C)CCCC(C)C)CC2
Potency [1]: inactive
Potency [2]: inactive
outcome [3]: inactive
Potency [4]: inactive
Potency [5]: inactive
max activation [6]: -2.13%
Potency [7]: inactive
Potency [8]: inactive
Potency [9]: inactive
Potency [10]: inactive
Potency [13]: inactive
Potency [14]: inactive
